# In the antibiotic and cytotoxicity screens of Wong et al. (2023):
# Hit rate of the full screen: of about 39,000 compounds, about 3,300 (8.5%) were called active. Many of the other results were omitted from the sample, so actives are more common in it than they were.
# Test system: HepG2
# Assay: cytotoxicity call (relative viability < 0.9)
# Conditions: 10 µM
row,Structure (SMILES),cytotoxicity call
1,Cc1noc(C)c1S(=O)(=O)Nc1ccc2c(c1)CC(=O)N([C@H](C)CO)C[C@H](C)[C@@H](CN(C)Cc1ccccc1)O2,inactive
2,C=CCC[C@@H](Cc1ccc(F)cc1)C(=O)OC[C@H]1CCCN1C(=O)[C@@H](CC=C)CC(=O)N(CCO)Cc1ccccc1,inactive
3,C[C@@H]1CN([C@H](C)CO)S(=O)(=O)c2ccc(/C=C/c3ccccc3)cc2O[C@@H]1CN(C)C(=O)CN1CCOCC1,inactive
4,C[C@H](CO)N1C[C@H](C)[C@@H](CN(C)C(=O)Cc2ccccc2)OCCCC[C@H](C)Oc2ccc(NC(=O)NC3CCCCC3)cc2C1=O,inactive
5,Cn1cnc(S(=O)(=O)N[C@@H]2C=C[C@@H](CC(=O)NCC3CC3)O[C@H]2CO)c1,inactive
6,C[C@@H]1CCCCO[C@@H](CN(C)Cc2ccc(C(F)(F)F)cc2)[C@@H](C)CN([C@@H](C)CO)C(=O)c2cc(NC(=O)Nc3ccc4c(c3)OCO4)ccc2O1,inactive
7,C[C@@H]1CN([C@H](C)CO)C(=O)Cc2cc(NS(=O)(=O)c3ccccc3)ccc2O[C@@H]1CN(C)Cc1ccc(Oc2ccccc2)cc1,active
8,CC(=O)N1[C@@H](CO)[C@H](c2ccccc2)C12CN(C(=O)CN1CCOCC1)C2,inactive
9,COc1ccc(CN(C)C[C@H]2OCCCC[C@H](C)Oc3ccc(NC(=O)c4ccccc4)cc3C(=O)N([C@H](C)CO)C[C@H]2C)cc1,inactive
10,C[C@@H]1CN([C@H](C)CO)C(=O)Cc2cc(NS(C)(=O)=O)ccc2O[C@@H]1CN(C)S(C)(=O)=O,inactive
11,CNC[C@@H]1OCCCC[C@H](C)Oc2ccc(NC(=O)Nc3ccc(C(F)(F)F)cc3)cc2C(=O)N([C@@H](C)CO)C[C@H]1C,inactive
12,C[C@@H]1CN([C@@H](C)CO)C(=O)c2cccc(NC(=O)Nc3ccc(C(F)(F)F)cc3)c2O[C@@H]1CN(C)S(C)(=O)=O,inactive
13,Nc1nc(=O)[nH]cc1NC(=O)c1ccccc1,inactive
14,C[N+](C)(C)C[C@@H](O)CC(=O)O,inactive
15,Cc1cc(=O)oc2cc(O)ccc12,inactive
16,C[C@@H]1CCCCO[C@@H](CN(C)C(=O)Cc2ccccc2)[C@H](C)CN([C@H](C)CO)C(=O)c2cc(NC(=O)Nc3ccccc3)ccc2O1,inactive
17,CCCCC(CC)CN1CN(CC(CC)CCCC)CC(C)(N)C1 (centres undefined),active
18,COc1ccc(CN(C)C[C@H]2OCCCC[C@@H](C)Oc3ccc(NS(=O)(=O)c4ccc(OC)cc4)cc3C(=O)N([C@H](C)CO)C[C@@H]2C)cc1,inactive
19,O=C1C=C(O)C(=O)c2ccccc21,inactive
20,C=CC[C@H](CC(=O)NCCO)C(=O)NC[C@@H](OC(=O)[C@@H](CC=C)CC(=O)OC(C)(C)C)c1ccccc1,inactive
21,COc1ncc(-c2ccc3c(Nc4cc(Oc5cc(F)cc(F)c5)cc(C(=O)O)c4)c(S(=O)(=O)NC4CC4)cnc3c2)c(OC)n1,inactive
22,COc1ccc(C[C@H](N)C(=O)N[C@H]2[C@@H](O)[C@@H](n3cnc4c(N(C)C)ncnc43)O[C@@H]2CO)cc1,active
23,C[C@H](CO)N1C[C@H](C)[C@@H](CN(C)C(=O)Nc2ccc3c(c2)OCO3)OCCCC[C@H](C)Oc2ccc(NC(=O)Nc3ccc(C(F)(F)F)cc3)cc2C1=O,inactive
24,CC(C)CC(NC(=O)C(C)NC(=O)CNC(=O)C(NC=O)C(C)C)C(=O)NC(C)C(=O)NC(C(=O)NC(C(=O)NC(C(=O)NC(Cc1c[nH]c2ccccc12)C(=O)NC(CC(C)C)C(=O)NC(Cc1c[nH]c2ccccc12)C(=O)NC(CC(C)C)C(=O)NC(Cc1c[nH]c2ccccc12)C(=O)NC(CC(C)C)C(=O)NC(Cc1c[nH]c2ccccc12)C(=O)NCCO)C(C)C)C(C)C)C(C)C (centres undefined) [GRAMICIDIN (gramicidin A shown) ],active
25,COc1ccc(NC(=O)N(C)C[C@H]2Oc3ccc(NS(=O)(=O)c4cn(C)cn4)cc3CC(=O)N([C@@H](C)CO)C[C@H]2C)cc1,inactive

row,Structure (SMILES),cytotoxicity call
1,C[C@@H]1CCCCO[C@H](CN(C)C(=O)CCC(F)(F)F)[C@H](C)CN([C@H](C)CO)C(=O)c2cc(NS(=O)(=O)c3ccccc3)ccc2O1,inactive
2,CN1CCN(c2ccc(OC(F)(F)F)c(Nc3ncc4c(n3)-c3c(c(C(N)=O)nn3CCO)CC4)c2)CC1,active
3,O=C(C[C@H]1CC[C@@H]2[C@H](COC[C@@H](O)CN2C(=O)c2ccncc2)O1)NC1CCC1,inactive
4,C=C(/C=C\CNS(=O)(=O)c1ccc(C)cc1)[C@H](O)[C@H]1CCCN1S(=O)(=O)c1ccccc1[N+](=O)[O-],inactive
5,C[C@@H]1CCCCO[C@@H](CN(C)C(=O)Nc2ccc3c(c2)OCO3)[C@@H](C)CN([C@@H](C)CO)C(=O)c2cc(NC(=O)Nc3ccc(C(F)(F)F)cc3)ccc2O1,inactive
6,COc1ccc(S(=O)(=O)N2C[C@@H](O)COC[C@H]3O[C@H](CC(=O)N[C@@H]4CCN(Cc5ccccc5)C4)CC[C@@H]32)cc1,inactive
7,Cc1noc(C)c1S(=O)(=O)N(C)C[C@@H]1Oc2ccc(NS(=O)(=O)c3ccc(F)cc3)cc2CC(=O)N([C@H](C)CO)C[C@@H]1C,inactive
8,COc1ccc(CN(C)C[C@@H]2Oc3c(NC(=O)c4ccc(-c5nccs5)cc4)cccc3C(=O)N([C@H](C)CO)C[C@H]2C)cc1,active
9,C[C@@H]1CN([C@@H](C)CO)C(=O)c2cc(C#CC3(O)CCCC3)cnc2O[C@@H]1CN(C)C(=O)Cc1cccnc1,inactive
10,N=c1c(C(=O)NC[C@H]2CCCO2)cc2c(=O)n3ccccc3nc2n1CCCN1CCOCC1,inactive
11,C[C@H](CO)N1C[C@H](C)[C@H](CN(C)Cc2ccc(C(F)(F)F)cc2)Oc2ccc(NC(=O)Nc3ccccc3)cc2C1=O,active
12,COc1ccc(S(=O)(=O)Nc2ccc3c(c2)C(=O)N([C@H](C)CO)C[C@@H](C)[C@@H](CN(C)C(=O)Nc2ccccc2)OCCCC[C@@H](C)O3)cc1,inactive
13,CC(C)NC(=O)N[C@H]1C=C[C@@H](CC(=O)NCCCN(C)C)O[C@@H]1CO,inactive
14,C[C@H](CO)N1C[C@H](C)[C@H](CN(C)C(=O)c2ccncc2)Oc2cc(C#C[C@@H](C)O)ccc2S1(=O)=O,inactive
15,Cc1noc(C)c1NC(=O)Nc1ccc2c(c1)C(=O)N([C@@H](C)CO)C[C@@H](C)[C@H](CN(C)S(=O)(=O)c1cccs1)OCCCC[C@H](C)O2,inactive
16,C[C@@H]1CN([C@@H](C)CO)C(=O)c2cc(NS(=O)(=O)c3cn(C)cn3)ccc2O[C@@H]1CN(C)CC1CC1,inactive
17,OCCN1CNC(=S)NC1,inactive
18,CC(=O)NCC(=O)N1CCC2(CC1)C(=O)N(CC1CC1)CCN2C,inactive
19,C[C@@H]1CCCCO[C@@H](CN(C)Cc2ccccc2)[C@@H](C)CN([C@H](C)CO)C(=O)c2cc(NC(=O)Nc3ccc(F)cc3)ccc2O1,inactive
20,COc1cc(C(=O)O[C@H]2CC[C@@]3(C)[C@@H]4CC[C@H]5[C@]6(O)C[C@H](O)[C@@]7(O)[C@@H](CN8C[C@@H](C)CC[C@H]8[C@@]7(C)O)[C@]6(O)C[C@@]53O[C@@]24O)cc(OC)c1OC,inactive
21,C[C@@H]1CN([C@H](C)CO)C(=O)c2cc(NC(=O)Nc3cccc4ccccc34)ccc2O[C@@H]1CN(C)Cc1ccc(-c2ccccc2)cc1,active
22,C=CCOC(=O)[C@H]1[C@@H]2C(=O)O[C@@H](c3ccccc3)[C@@H](c3ccccc3)N2[C@@H](c2ccc(OCCOC(=O)[C@H]3C[C@H]4C(=O)N[C@@H](CCCC[N+](C)(C)C)C(=O)N4[C@H]3c3ccc(O)cc3)cc2)[C@]12C(=O)Nc1ccc(I)cc12,inactive
23,CCCOc1ccc(S(=O)(=O)NCC[C@@H]2CCCN2C)cc1-c1nc2c(CCC)nn(C)c2c(=O)[nH]1,inactive
24,C[C@@H]1CN([C@@H](C)CO)C(=O)c2cc(NC(=O)Nc3cccc4ccccc34)ccc2O[C@H]1CN(C)Cc1ccc2c(c1)OCO2,inactive
